Test results taken from PubChem BioAssay.
Active and inactive are the calls of the source.

Experiments:
[1] = binders of probe aFSTL3 on microarray, primary screen, stem cell growth factor project, biochemical, small-molecule microarray, fluorescence 635/667 (AID 1064); settings: higher = more signal;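 further: measures binding of the biotinylated anti-FSTL3 antibody to printed compounds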
[2] = binders from COS7 lysate, DM2A8 probe, primary screen, torsin A project, cell lysate, small-molecule microarray, fluorescence 635/667 (AID 1065); settings: higher = more signal, COS7 lysate expressing mutant human TOR1A
[3] = binders of probe aFGF2 on microarray, primary screen, stem cell growth factor project, biochemical, small-molecule microarray, fluorescence 635/667 (AID 1067); settings: higher = more signal;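 further: measures binding of biotinylated aFGF2 protein to printed compounds on slides; z-score merges feature fluorescence and signal-to-noise across triplicate slides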
[4] = binders of probe aFGF10 on microarray, primary screen, stem cell growth factor project, biochemical, small-molecule microarray, fluorescence 635/667 (AID 1071); settings: higher = more signal;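 further: score merges 667 nm spot intensity and signal to noise from triplicate slides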
[5] = biological target: Neurogenic locus notch homolog protein 2 (Homo sapiens) (UniProt Q04721); experiment: Notch2 binders on small-molecule microarrays, primary screen, biochemical, small-molecule microarray, 635 nm fluorescence, stem cell growth factors (AID 1073); settings: Notch2 binding, higher = more signal
Neurogenic locus notch homolog protein 2 (Homo sapiens), sequence (Q04721 whole entry, looked up, canonical isoform): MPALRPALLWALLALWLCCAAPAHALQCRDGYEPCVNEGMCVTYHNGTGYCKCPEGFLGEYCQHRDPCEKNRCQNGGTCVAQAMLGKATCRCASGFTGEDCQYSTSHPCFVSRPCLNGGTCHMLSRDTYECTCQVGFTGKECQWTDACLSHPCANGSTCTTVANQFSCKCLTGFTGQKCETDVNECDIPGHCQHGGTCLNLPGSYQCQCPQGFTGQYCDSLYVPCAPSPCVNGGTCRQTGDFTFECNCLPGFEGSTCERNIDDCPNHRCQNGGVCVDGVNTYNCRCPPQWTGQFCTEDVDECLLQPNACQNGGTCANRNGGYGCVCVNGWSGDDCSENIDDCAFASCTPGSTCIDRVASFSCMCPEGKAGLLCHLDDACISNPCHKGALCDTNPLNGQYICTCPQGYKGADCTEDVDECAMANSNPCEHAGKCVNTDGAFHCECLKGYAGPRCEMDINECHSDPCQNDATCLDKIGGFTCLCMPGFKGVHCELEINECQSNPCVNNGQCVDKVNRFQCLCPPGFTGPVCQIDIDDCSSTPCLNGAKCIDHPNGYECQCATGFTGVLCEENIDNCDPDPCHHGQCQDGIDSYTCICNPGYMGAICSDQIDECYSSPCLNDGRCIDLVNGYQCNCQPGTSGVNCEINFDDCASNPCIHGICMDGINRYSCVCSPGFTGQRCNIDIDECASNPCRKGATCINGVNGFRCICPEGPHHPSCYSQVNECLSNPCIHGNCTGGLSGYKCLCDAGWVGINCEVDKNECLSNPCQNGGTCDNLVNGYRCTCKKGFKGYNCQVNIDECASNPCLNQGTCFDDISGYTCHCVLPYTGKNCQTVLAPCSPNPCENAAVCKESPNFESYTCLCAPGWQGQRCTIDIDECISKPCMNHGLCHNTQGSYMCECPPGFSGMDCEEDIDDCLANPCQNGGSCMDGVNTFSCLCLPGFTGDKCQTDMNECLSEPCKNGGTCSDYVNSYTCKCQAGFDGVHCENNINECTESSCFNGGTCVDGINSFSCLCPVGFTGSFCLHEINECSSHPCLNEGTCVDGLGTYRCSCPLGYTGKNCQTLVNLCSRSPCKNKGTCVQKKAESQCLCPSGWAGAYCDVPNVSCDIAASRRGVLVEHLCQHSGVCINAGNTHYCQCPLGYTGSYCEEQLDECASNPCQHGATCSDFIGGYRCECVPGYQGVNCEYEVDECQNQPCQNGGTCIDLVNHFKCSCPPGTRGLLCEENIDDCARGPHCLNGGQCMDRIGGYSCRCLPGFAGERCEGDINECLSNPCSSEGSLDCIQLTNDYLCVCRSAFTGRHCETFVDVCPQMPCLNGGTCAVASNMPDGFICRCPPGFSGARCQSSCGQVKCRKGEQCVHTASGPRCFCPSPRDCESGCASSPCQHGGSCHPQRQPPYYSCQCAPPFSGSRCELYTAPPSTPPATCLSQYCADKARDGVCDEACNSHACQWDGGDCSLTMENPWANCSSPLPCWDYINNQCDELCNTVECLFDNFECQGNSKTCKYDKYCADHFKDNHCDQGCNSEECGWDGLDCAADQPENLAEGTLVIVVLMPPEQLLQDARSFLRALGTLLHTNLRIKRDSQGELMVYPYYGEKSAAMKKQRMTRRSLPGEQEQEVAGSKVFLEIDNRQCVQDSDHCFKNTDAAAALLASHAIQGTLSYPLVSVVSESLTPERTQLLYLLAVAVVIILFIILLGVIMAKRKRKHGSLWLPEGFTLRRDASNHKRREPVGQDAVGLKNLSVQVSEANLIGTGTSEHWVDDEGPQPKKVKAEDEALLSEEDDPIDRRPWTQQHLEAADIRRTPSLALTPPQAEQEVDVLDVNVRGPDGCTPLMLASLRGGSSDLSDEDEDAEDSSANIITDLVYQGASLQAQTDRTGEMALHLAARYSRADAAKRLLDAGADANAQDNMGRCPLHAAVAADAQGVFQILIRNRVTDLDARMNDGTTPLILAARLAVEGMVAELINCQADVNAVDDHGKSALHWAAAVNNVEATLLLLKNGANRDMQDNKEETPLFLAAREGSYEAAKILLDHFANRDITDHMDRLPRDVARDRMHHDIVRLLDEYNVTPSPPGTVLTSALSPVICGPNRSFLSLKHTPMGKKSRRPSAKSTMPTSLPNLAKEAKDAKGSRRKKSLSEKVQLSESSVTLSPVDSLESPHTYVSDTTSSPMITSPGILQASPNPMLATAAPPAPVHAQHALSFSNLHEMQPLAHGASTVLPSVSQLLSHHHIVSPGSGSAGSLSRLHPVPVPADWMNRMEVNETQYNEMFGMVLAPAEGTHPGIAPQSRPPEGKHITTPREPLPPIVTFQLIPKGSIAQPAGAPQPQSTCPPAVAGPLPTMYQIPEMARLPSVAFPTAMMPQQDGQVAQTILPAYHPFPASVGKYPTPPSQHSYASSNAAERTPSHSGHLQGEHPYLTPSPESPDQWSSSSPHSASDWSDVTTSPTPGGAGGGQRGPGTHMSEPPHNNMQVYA

[6] = biological target: Pro-neuregulin-1, membrane-bound isoform (Homo sapiens) (UniProt Q02297); experiment: NRG1 binders on small-molecule microarrays, primary screen, psychiatric disease protein project, biochemical, small-molecule microarray, fluorescence 635/667 (AID 1075); settings: NRG1 binding, 635 nm fluorescence, higher = more signal;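 further: score combines 667 nm spot fluorescence with signal to noise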
Pro-neuregulin-1, membrane-bound isoform (Homo sapiens), sequence (Q02297 whole entry, looked up, the tested form may be a part, canonical isoform): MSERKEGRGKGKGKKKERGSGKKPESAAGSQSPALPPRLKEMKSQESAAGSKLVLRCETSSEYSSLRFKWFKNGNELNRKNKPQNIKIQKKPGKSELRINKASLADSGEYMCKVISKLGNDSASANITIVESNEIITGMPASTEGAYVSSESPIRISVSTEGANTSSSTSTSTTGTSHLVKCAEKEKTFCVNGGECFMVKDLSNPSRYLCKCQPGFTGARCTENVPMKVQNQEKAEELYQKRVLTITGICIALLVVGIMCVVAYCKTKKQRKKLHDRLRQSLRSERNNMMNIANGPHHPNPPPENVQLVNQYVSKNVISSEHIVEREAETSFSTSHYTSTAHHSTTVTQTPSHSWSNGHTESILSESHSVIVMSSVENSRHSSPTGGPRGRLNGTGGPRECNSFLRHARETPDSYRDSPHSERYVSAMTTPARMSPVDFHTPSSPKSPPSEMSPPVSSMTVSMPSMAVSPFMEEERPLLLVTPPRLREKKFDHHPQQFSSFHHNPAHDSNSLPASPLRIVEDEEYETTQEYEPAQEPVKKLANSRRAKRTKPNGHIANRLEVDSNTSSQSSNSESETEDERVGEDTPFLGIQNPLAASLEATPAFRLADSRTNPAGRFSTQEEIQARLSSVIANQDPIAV

[7] = system: Neuregulin-1 EGF-like domain; experiment: binders of neuregulin-1 EGF-like domain, primary screen, biochemical, small-molecule microarray, 635 nm fluorescence (AID 1081); settings: small-molecule microarray binding, higher = more signal;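 further: binding of the protein to compounds printed on small-molecule microarray slides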
[8] = FRG1 promoter luciferase signal modulators, primary screen, FRG1 inhibition for FSHD, cell-based, C2C12 myotubes, firefly/Renilla luciferase, luminescence (AID 1084); settings: higher = more signal, called active from +8 up or from −8 down
[9] = binders of probe aFST on microarray, primary screen, stem cell growth factor project, biochemical, small-molecule microarray, fluorescence 635/667 (AID 1086); settings: higher = more signal;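 further: score merges 667 nm fluorescence with signal-to-noise of each printed compound spot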
[10] = binders of probe aHhip on microarray, primary screen, stem cell growth factor project, biochemical, small-molecule microarray, fluorescence 635/667 (AID 1087); settings: higher = more signal;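 further: score merges spot fluorescence at 667nm with spot signal to noise ratio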
[11] = system: PRMT1 (protein arginine N-methyltransferase 1); experiment: PRMT1 binders on small-molecule microarrays, primary screen, biochemical, small-molecule microarray, 635 nm fluorescence (AID 1088); settings: small-molecule microarray binding, higher = more signal;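 further: binding of Prmt1 protein to compounds spotted on small-molecule microarray slides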
[12] = yeast growth modulation, basal conditions, primary screen, YJM789 clinical isolate, OD600, 24 h (AID 1089);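 further: growth of clinical yeast isolate S. cerevisiae YJM 789 seeded 1000 cells per well; test concentration not given here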; settings: S. cerevisiae YJM789 growth, higher = more signal, called active from +8 up or from −8 down
[13] = fission yeast growth modulation, primary screen, strain 972, OD600, 24 h, no modulator (AID 1090);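 further: basal condition with compound alone and no growth modifier present; test concentration not given here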; settings: S. pombe 972 growth, higher = more signal, called active from +8 up or from −8 down
[14] = S. cerevisiae growth modulation with rapamycin, primary screen, strain BY4716, OD600, 96 h (AID 1091); settings: higher = more signal, called active from +8 up or from −8 down; further: test concentration not given here
[15] = biological target: Torsin-1A-interacting protein 2 (Homo sapiens) (UniProt Q8NFQ8); experiment: LULL1 binders on small-molecule microarray, primary screen, cell lysate, human LULL1 lysate, 635/667 nm fluorescence (AID 1092); settings: hLULL1 lysate binding, 635 nm fluorescence, higher = more signal;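 further: probe is lysate of COS7 cells overexpressing human LULL1; score merges per-feature 667 nm fluorescence with signal-to-noise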
Torsin-1A-interacting protein 2 (Homo sapiens), sequence (Q8NFQ8 whole entry, looked up): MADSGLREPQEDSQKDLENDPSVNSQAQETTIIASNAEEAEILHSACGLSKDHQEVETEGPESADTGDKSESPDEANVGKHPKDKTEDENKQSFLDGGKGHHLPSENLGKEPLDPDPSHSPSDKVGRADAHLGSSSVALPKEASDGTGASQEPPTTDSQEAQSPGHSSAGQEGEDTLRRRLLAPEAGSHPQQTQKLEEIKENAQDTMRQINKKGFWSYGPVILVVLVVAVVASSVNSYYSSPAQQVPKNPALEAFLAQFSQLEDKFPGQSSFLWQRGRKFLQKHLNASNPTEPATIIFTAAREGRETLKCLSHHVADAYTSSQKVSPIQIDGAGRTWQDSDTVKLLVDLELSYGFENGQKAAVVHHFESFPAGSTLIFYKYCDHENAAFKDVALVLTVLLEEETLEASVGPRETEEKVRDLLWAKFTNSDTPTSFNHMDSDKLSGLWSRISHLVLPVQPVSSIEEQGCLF

[16] = E. coli growth modulation, two-sided OD650, primary screen, E. coli filamentation project, strain DRC41, 24 h (AID 1093); settings: OD650, 24 h, higher = more signal, called active from +8 up or from −8 down;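 further: MC1000 strain lacking acrAB efflux and sulA so SOS filamentation is blocked; test concentration not given here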
[17] = small-molecule microarray binders of probe aLefty2, primary screen, biochemical, biotinylated probe, 635/667 nm fluorescence (AID 1094); settings: higher = more signal;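 further: score merges spot fluorescence near 667 nm with spot signal-to-noise ratio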
[18] = system: Noggin (protein binding on small-molecule microarray); experiment: Noggin binders on small-molecule microarray, primary screen, biochemical, 635/667 nm fluorescence (AID 1095); settings: 635 nm fluorescence, higher = more signal;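 further: score merges 667 nm feature fluorescence with signal to noise over triplicate slides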
[19] = biological target: Neurogenic locus notch homolog protein 3 (Homo sapiens) (UniProt Q9UM47); experiment: NOTCH3 binders on small-molecule microarray, primary screen, biochemical, 635/667 nm fluorescence (AID 1096); settings: NOTCH3 binding, 635 nm fluorescence, higher = more signal
[20] = small-molecule microarray binders of probe aEGFR, primary screen, biochemical, biotinylated probe, 635/667 nm fluorescence (AID 1097); settings: higher = more signal;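 further: probe is a biotinylated anti-EGFR antibody binding compounds printed on slides; score combines fluorescence near 667 nm and signal to noise of each spot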

SMILES | composite z-score [1] | composite z-score [2] | composite z-score [3] | composite z-score [4] | composite z-score [5] | composite z-score [6] | composite z-score [7] | z-score [8] | composite z-score [9] | composite z-score [10] | composite z-score [11] | z-score [12] | z-score [13] | z-score [14] | composite z-score [15] | z-score [16] | composite z-score [17] | composite z-score [18] | composite z-score [19] | composite z-score [20]
CN1C(=O)C2C=CC(C(O)c3cc(C(F)(F)F)cc(C(F)(F)F)c3)N(NC(=O)OC(C)(C)C)C2C1=O (stereo not given) | 0.153 | 0.324 | -0.0169 | 0.577 | 1.67 | 2.01 | 1.03 | 1.07 (inactive) | 1.52 | -0.0296 | 1.56 | -0.403 (inactive) | -0.983 (inactive) | -0.314 (inactive) | 3.61 | -0.0262 (inactive) | 0.322 | 0.421 | 0.995 | 0.0169
C=C(COC)C(=O)CC[C@@H](OC(=O)c1cccnc1)c1ccccc1OCCO | 0.403 | 1.66 | -0.122 | 0.276 | -0.427 | 0.754 | 0.655 | 0.0248 (inactive) | 0.327 | 0.0176 | 0.409 | -0.587 (inactive) | -1.7 (inactive) | -0.369 (inactive) | -0.135 | 0.0506 (inactive) | 0.0789 | 0.879 | -0.302 | -0.0828
C[C@]1(C(=O)NCCN2CCOCC2)c2ccccc2C(=O)N(Cc2cc(F)cc(C(F)(F)F)c2)[C@H]1c1ccc(CO)cc1 | 0.0545 | 0.933 | -0.141 | -0.762 | -0.387 | 1.06 | 1.47 | -1.54 (inactive) | 1.16 | -0.0994 | 1.49 | 0.006 (inactive) | 0.487 (inactive) | -0.837 (inactive) | 3.36 | 1.47 (inactive) | -0.0511 | 0.463 | 0.572 | -0.142
COCCCNC(=O)[C@@]1(c2ccc([N+](=O)[O-])cc2)CC(=O)N(CC23CC4CC(CC(C4)C2)C3)[C@@H]1c1ccc(CO)cc1I | 0.456 | -0.243 | -0.034 | 0.246 | 0.218 | 1.13 | 1.3 | -2.2 (inactive) | 0.15 | -0.236 | 1.3 | 1.01 (inactive) | 1.08 (inactive) | 4.92 (inactive) | 1.75 | -0.254 (inactive) | 0.0283 | 0.26 | 0.341 | -0.183
O=C1c2ccccc2[C@](Cc2ccccc2I)(C(=O)NC2CC2)[C@H](c2ccc(CO)cc2)N1Cc1ccccc1C(F)(F)F | -0.0446 | 0.338 | -0.0878 | 0.433 | -0.229 | 1.74 | 1.26 | -2.07 (inactive) | 0.11 | -0.0726 | 1.55 | -0.124 (inactive) | -0.684 (inactive) | 0.341 (inactive) | 2.76 | -1.8 (inactive) | -0.0817 | 0.894 | 1.06 | -0.139
CCOC(=O)C1=C[C@@H](C(C)(C)C)N(S(=O)(=O)c2ccc(C)cc2)[C@H]1c1ccccc1 | 0.401 | 0.685 | 0.0524 | 0.69 | 1.63 | 0.4 | 0.954 | -1.66 (inactive) | 1.04 | 0.206 | 1.22 | 0.826 (inactive) | 1.27 (inactive) | 1.41 (inactive) | 0.928 | -0.0247 (inactive) | 0.0194 | 0.576 | 1.07 | 0.124
CS(=O)(=O)CCOC(=O)C1=CC(CCCO)=CC(C2CC2)N(Cc2cccc(OC(F)(F)F)c2)C=C1C(=O)OCCS(C)(=O)=O (stereo not given) | -0.527 | 0.314 | -0.0734 | 0.147 | -0.116 | 1.07 | 0.897 | 0.677 (inactive) | 0.0187 | -0.0994 | 0.757 | -0.725 (inactive) | -2.34 (inactive) | -1.75 (inactive) | 2.29 | -0.917 (inactive) | 0.203 | -0.0678 | 0.0213 | -0.106
O=C1OCCC=C[C@H]2OC34C=CCN(c5ccc(Cl)cc5)C(=O)[C@H]3N(CCCCCCO)C(=O)[C@@H]4C12 (stereo not given in full) | 0.43 | -0.0789 | -0.116 | -0.683 | -0.879 | -0.221 | 1.24 | 0.45 (inactive) | -0.257 | -0.226 | 0.117 | 0.115 (inactive) | -1.1 (inactive) | -0.337 (inactive) | 0.455 | 1.78 (inactive) | -0.139 | -0.979 | -0.379 | -0.191
CO[C@H]1O[C@H](CO)[C@@H](OC(=O)Nc2ccc(C#N)cc2)[C@@H]2OC(=O)[C@H](Cc3cccc(Br)c3)C/C=C/C[C@@H](Cc3cccc(Br)c3)C(=O)O[C@@H]12 | -0.381 | -0.0617 | -0.0181 | 0.503 | 0.626 | 0.514 | 0.3 | -0.362 (inactive) | 0.572 | 0.195 | 1.24 | 0.471 (inactive) | 0.0261 (inactive) | 27.2 (active) | 1.26 | 0.27 (inactive) | 0.212 | 0.432 | 0.733 | 0.11
COCCOC(=O)N1C(=O)[C@@]2(c3cc(C#CC4(O)CCCCCC4)ccc31)[C@H](c1ccc(OCCO)cc1)N1[C@H](c3ccccc3)[C@H](c3ccccc3)OC(=O)[C@H]1[C@@H]2C(=O)Nc1nc2ccccc2s1 | 0.676 | 0.54 | -0.0234 | 0.874 | 1.32 | 0.526 | 1.04 | 3.79 (inactive) | 1.08 | 0.245 | 1.54 | 1.76 (inactive) | 1.05 (inactive) | 2.93 (inactive) | 1.57 | 0.11 (inactive) | 0.225 | 1.42 | 1.05 | 0.219
